Out of some 65,000 compounds screened, about 370 (0.57%) were called active.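 How the source made its calls: active means activation above the screen-wide mean activation plus 3 SD (cut at about 19% in these data); inactive means the rest.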 Shown is part of a subset that was picked to be rich in actives.
What follows are compounds tested against 5-hydroxytryptamine receptor 1A (Homo sapiens) (UniProt P08908) (assay: human 5-HT1a receptor agonists, primary screen, cell-based, CHO, Ga15 NFAT-bla reporter (AID 567;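 further: 0% = DMSO wells and 100% = 5-CT at EC100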)). Settings: CHO 5-HT1a Ga15 NFAT-bla reporter, FRET ratio; at 10 µM; active compounds read high; 0% basal, 100% maximal reference agonist.
Sequence of 5-hydroxytryptamine receptor 1A (Homo sapiens) (P08908 whole entry, looked up): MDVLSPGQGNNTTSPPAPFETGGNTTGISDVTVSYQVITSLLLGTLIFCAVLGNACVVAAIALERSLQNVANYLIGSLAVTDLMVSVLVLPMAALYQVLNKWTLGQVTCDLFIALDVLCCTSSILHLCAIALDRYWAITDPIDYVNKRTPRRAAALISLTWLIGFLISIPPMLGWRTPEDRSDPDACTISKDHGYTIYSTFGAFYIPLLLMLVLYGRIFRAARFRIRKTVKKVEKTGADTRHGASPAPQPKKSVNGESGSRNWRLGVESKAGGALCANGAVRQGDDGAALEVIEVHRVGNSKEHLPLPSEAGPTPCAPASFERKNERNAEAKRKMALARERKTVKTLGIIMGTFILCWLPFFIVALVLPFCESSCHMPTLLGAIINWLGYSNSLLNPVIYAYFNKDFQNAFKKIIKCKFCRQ

activation, active:
N#Cc1c(N)n(CCOC(=O)c2ccc(Cl)cc2)c2nc3ccccc3nc12 27.6%
CCC(=O)c1ccc(OCC(O)CN2C(=O)NC(C)(C)C2=O)cc1 (stereo not given) 80.3%
c1cnn(-c2cc(N3CCOCC3)ncn2)c1 42%
CC(C)Cn1c(N)c(C(=O)NCc2cccs2)c2nc3ccccc3nc21 77.6%

activation, inactive:
O=C1c2ccncc2C(=O)N1C1CCCCC1 -3.22%
COC(=O)CNC(=O)c1ccc2c(c1)S(=O)(=O)c1ccccc1C2=O 1.02%
CCOC(=O)NC(C(F)(F)F)(C(F)(F)F)P(=O)(c1ccccc1)c1ccccc1 -0.98%
COc1cccc2c(=O)n(CC(=O)N3CCCCCC3)ccc12 -2.41%
Cc1noc(NS(=O)(=O)c2ccc(NC(=O)C34CCC(CC3)C4)cc2)c1C 0.73%
C=CCn1c(N)c(S(=O)(=O)c2cccs2)c2nc3ccccc3nc21 -0.33%
CCCOc1ccc(N2CC(C(=O)Nc3ccccn3)CC2=O)cc1 (stereo not given) -1.38%
COc1cccc(-n2c(Cc3cc(=O)[nH]c(=O)[nH]3)nnc2SCC(=O)Nc2ccccc2)c1 -5.6%
Cc1nc2ccccc2cc1O 0.14%
O=c1c2cc3c(=O)n(CC4CCCO4)c(=O)c3cc2c(=O)n1CC1CCCO1 (stereo not given) -2.73%
CCC12CN3CC(CC)(CN(C1)C31C(=O)N(C)c3ccc(C)cc31)C2=O (stereo not given) -2.01%
CN(C)S(=O)(=O)c1ccc(Oc2ccc(S(=O)(=O)N(C)C)cc2)cc1 -1.45%
CCOc1ccc(NS(=O)(=O)c2ccc(OCC(=O)NCCCOC)cc2)cc1 -1.21%
Cc1cccc(NC(=O)C2CCCN2S(=O)(=O)c2ccc(F)cc2)c1C (stereo not given) 0.24%
O=S(=O)(Nc1ccccn1)c1ccc(Oc2ccccc2)cc1 0.59%
O=C(CN1CCOCC1)Nc1c(-c2ccccc2)c2cc(Br)ccc2[nH]c1=O -1.84%
CC1=C(C(=O)OCc2ccccc2)C(c2ccco2)n2ncnc2N1 (stereo not given) 2.82%
COC(=O)c1ccc(C2NC(=O)NC(C)=C2C(=O)N(C)C)cc1 (stereo not given) -3.69%
Cc1ccccc1CSCC(=O)NC(=O)NC(C)(C)C -1.47%
CC(=O)Cc1nsc(NC(=O)c2ccc(COc3ccc(C)cc3)o2)n1 -1.31%
O=C(COc1ccccc1)NCCc1nc2ccccc2[nH]1 2.44%
Cc1nc(NC(=O)CCC(=O)O)sc1C(=O)N(C)C -1.18%
Cc1cc(C(=O)COC(=O)CCCN2C(=O)c3ccccc3C2=O)c(C)n1C -2.69%
CC(C)CCNC(=O)C(C)N(C(=O)Cn1nnc(-c2ccc(F)cc2)n1)C1CCCC1 (stereo not given) 0.97%
CCCCC(=O)N1CC2(C)CN(C(=O)CCCC)CC(C)(C1)C2=O -3.12%
CC(C)NS(=O)(=O)c1ccc(CCC(=O)N2CCOCC2)cc1 -3.1%
O=C(Nc1cc(N2CCOCC2)ncn1)NC1(C(F)(F)F)Oc2ccc(Cl)cc2O1 (stereo not given) -2.08%
O=C(CN1CCN(c2ccccc2F)CC1)c1ccc2c(c1)OCO2 -1.08%
O=C(c1cccs1)N1CCCC(c2nc(-c3ccc(F)cc3)no2)C1 (stereo not given) -1.69%
CCOc1ccc(C2C(C(=O)NC)=C(C)Nc3nc4ccccc4n32)cc1OC (stereo not given) -2.74%
CCn1c(=O)cc(OCC(=O)NCCCN2CCN(c3cccc(Cl)c3)CC2)c2ccccc21 -3.65%
COc1cccc2c(C)c(C(=O)O)[nH]c12 1.98%
O=C(c1ccc2c(c1)OCCO2)C1CCN(S(=O)(=O)c2cccc(F)c2)CC1 -3.42%
CCCC(=O)Nc1nnc(CC(=O)OCC)s1 -1.79%
COc1ccc(F)cc1S(=O)(=O)Nc1ccc2c(c1)OCO2 -5.74%
O=C1Nc2c(Br)cc(Br)cc2C1(O)N1CCOCC1 (stereo not given) 0.9%
CCCS(=O)(=O)Nc1c(C(=O)O)[nH]c2ccccc12 -2.21%
O=S(=O)(N1CCOCC1)N1CCN(c2ccccc2F)CC1 -0.75%
CCN1C(=O)C(C(=O)NC(C)c2ccccc2)C2CC1(C)Oc1ccccc12 (stereo not given) -0.28%
CCOC(=O)C1=C(C)NC(C)=C(C(=O)OCC)C1c1ccccn1 -1.2%
CN1C(=O)c2ccc(NC(=O)c3c(F)c(F)c(F)c(F)c3F)cc2C1=O -1.19%
Cc1ccc(CNC(=O)C2CCCN(S(C)(=O)=O)C2)cc1 (stereo not given) 0.44%
O=c1c2ccccc2oc2nc3n(c(=O)c12)CCCS3 -0.78%
CCCOC(=O)c1[nH]c2c(c1C)C(=O)CC(c1cc(OC)c(OC)c(OC)c1)C2 (stereo not given) -1.49%
CC(C)(C)n1c(=O)[nH]c2c(c1=O)CCC2 -0.19%
Cc1noc(COc2ccccc2OCC(O)CNC(C)(C)C)n1 (stereo not given) 2.09%
CCOC(=O)Cn1c(=O)oc2cc(S(=O)(=O)N(C)Cc3ccco3)ccc21 -3.37%
C=CCSC1=C(C#N)C(c2cc(Br)c(O)c(OC)c2)CC(=O)N1 (stereo not given) 1.53%
CC1CCCN(c2ccc(C(=O)NCCc3ccccc3)cn2)C1 (stereo not given) -0.9%
O=C(NCc1ccco1)c1ccc(CS(=O)(=O)Cc2ccc(F)cc2)o1 -3.1%
c1ccc2cc(OCCN3CCCC3)ccc2c1 -1%
COC(=O)c1ccc(S(=O)(=O)c2ccc(C(=O)OC)s2)s1 2.5%
CCn1c(SCC(=O)Nc2ccc3c(c2)OCCO3)nc2c(c1=O)SC(C)C2 (stereo not given) 1.05%
CC(C)N1C(=O)C2C(C(=O)NC3CCCCC3)C3C=CC2(O3)C1C(=O)NC1CCCC1 (stereo not given) -3.66%
O=C(O)CCCC(=O)Nc1ccccc1-n1ccnc1 -6.2%
CC(C)CCNC(=O)C1CCCN(S(=O)(=O)c2ccc(F)cc2)C1 (stereo not given) 0.42%

Reference: PubChem BioAssay AID567 (The Scripps Research Institute Molecular Screening Center, 2006)
